An excerpt weighted towards active compounds, which were near 3.7% of everything screened.
rRNA inh HTS: selective bacterial rRNA inhibition in E. coli | GFP signal change (wild-type ribosome), % (concentration not given with the values) | E. coli WT GFP vs humanized-ribosome RFP mutants, fluorescence, 24 h; stronger effect = lower value; DMSO median 0, no signal -100 | 350,000 compounds, 1.6% hits;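 active = significant combined selectivity score with lowered wild-type GFP, culture density cut under 30%, mutant RFP and density less affected; inactive = any of these conditions unmet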
MLL AF4-AF9 inh: MLL-AF4/AF9 protein interaction inhibition | P42568 | AlphaScreen, biotin-AF4 peptide binding to FLAG-AF9 | inhibition, % at 10 µM | 350,000 compounds, 0.47% hits;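 active = every replicate reaching a set inhibition limit, whatever the replicate mean, cut at about 25% in these data; inconclusive = mean inhibition reaches that limit but some replicates miss it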;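 also: 0% = plate neutral control median and 100% = total signal loss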
Target sequence (P42568 whole entry, looked up): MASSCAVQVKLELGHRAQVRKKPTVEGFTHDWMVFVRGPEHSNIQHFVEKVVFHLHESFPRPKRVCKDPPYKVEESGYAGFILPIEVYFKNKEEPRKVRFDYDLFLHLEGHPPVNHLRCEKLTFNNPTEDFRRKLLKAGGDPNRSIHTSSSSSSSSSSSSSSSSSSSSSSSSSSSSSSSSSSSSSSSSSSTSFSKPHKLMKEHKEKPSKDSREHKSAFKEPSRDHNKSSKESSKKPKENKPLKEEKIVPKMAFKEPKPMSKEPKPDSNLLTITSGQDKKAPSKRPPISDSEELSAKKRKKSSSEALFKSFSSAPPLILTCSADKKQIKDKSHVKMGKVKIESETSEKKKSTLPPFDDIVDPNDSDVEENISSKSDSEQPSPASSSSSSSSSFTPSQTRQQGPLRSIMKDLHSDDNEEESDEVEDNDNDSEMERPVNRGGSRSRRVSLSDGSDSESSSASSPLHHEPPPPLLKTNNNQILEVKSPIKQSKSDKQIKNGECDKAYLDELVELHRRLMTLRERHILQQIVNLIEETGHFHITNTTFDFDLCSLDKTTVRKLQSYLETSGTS
esBAF inh: blocks esBAF chromatin remodeling in mouse ES cells; Bmi1-luciferase knock-in reporter, 24 h; 100% = twice the neutral-well signal; reporter increase, % at 12.5 µM; 350,000 compounds, 2% hits; in the data active = activation above about 40%; inconclusive = no clear call, values can overlap the other calls;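 also: 0% = median of the plate's neutral control wells and 100% = double that signal; a rise in the Bmi1 reporter signal indicates esBAF inhibition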
MITF TRPM1 HTS: activators of MITF-driven TRPM1 promoter activity in SK-MEL-5 cells; SK-MEL-5 TRPM1-promoter luciferase, 24 h; % of positive control, neutral wells = 0; activation, % at 12.5 µM; 300,000 compounds, 0.75% hits;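 active = mean activation of at least 80% with every replicate also reaching 80%; inconclusive = mean reaches 80% but some replicate falls short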;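 also: 0% = neutral control wells and 100% = parthenolide positive control wells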
Wnt act: Wnt/beta-catenin pathway activation | 300,000 compounds, 1.2% hits | Wnt/beta-catenin reporter cell assay, activator, plate reader | activation, % at 9.35 µM | AID 743398; in the data active = activation above about 30%, passing the limit was not always enough; inconclusive = no clear call, values can overlap the other calls;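 also: 0% = neutral control wells and 100% = positive control wells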
Ring1 derepress: confirmation of esBAF inhibitors: Ring1 de-repression in mouse ESCs; shares compounds with esBAF inh; mouse ESC E14, Ring1 mRNA RT-qPCR fold change; fold change at 33 µM; 550 tested, under 10 active; AID 743176;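 active = Ring1 gene expression raised more than 2-fold over untreated cells in both replicates at either tested dose; inconclusive = only one replicate above 2-fold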;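 also: Ring1 transcript normalised to actin housekeeping signal by TaqMan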
esBAF Fgf4 qPCR: represses Fgf4 in mouse ESCs, confirming esBAF inhibition; shares compounds with esBAF inh; Fgf4 expression fold change at 33 µM; AID 743177; 550 compounds, 4% hits; mouse ESC E14, Fgf4 mRNA qPCR fold change; stronger effect = lower value;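 active = Fgf4 expression under 0.8 fold of control in both repeat measurements at one or both tested doses; inconclusive = under 0.8 fold in just a single repeat measurement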;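 also: Fgf4 transcript normalised to actin in duplex TaqMan qPCR; cells exposed to compound for 24 h before lysis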
Bmi1 derepress: de-represses Bmi1 in mouse ESCs, confirming esBAF inhibition | shares compounds with esBAF inh | mouse ESE14 ES cells, Bmi1 mRNA qPCR fold; stronger effect = higher value | fold change at 33 µM | 550 tested, under 10 active;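 active = Bmi1 expression fold change above 6 at either tested concentration, seen in replicate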;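 also: higher fold means more Bmi1 de-repression and stronger esBAF inhibition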
A549 cytotox: cytotoxicity in A549 cells; shares compounds with esBAF inh; plate reader; cell viability change % (negative = cytotoxic), % at 25 µM, hits read low; 550 tested, under 10 active; AID 743188; call rule not given here
HepG2 cytotox SP: kills or reduces viability of HepG2 cells; shares compounds with esBAF inh; activity change, negative = inhibition, % at 25 µM; HepG2 cytotoxicity, plate reader; stronger effect = lower value; 550 compounds, 4% hits; AID 743189; in the data active = activity change below about -50%
HEK293 tox SP: kills or reduces viability of HEK293 cells. 550 compounds, 3% hits. shares compounds with esBAF inh. AID 743190. HEK293 cytotoxicity, plate reader. activity change, negative = inhibition, % at 25 µM, hits read low; in the data active = activity change below about -38%, passing the limit was not always enough
Numbers without * were called inactive; ? = inconclusive; · = no result given.

SMILES	rRNA inh HTS	MLL AF4-AF9 inh	esBAF inh	MITF TRPM1 HTS	Wnt act	Ring1 derepress	esBAF Fgf4 qPCR	Bmi1 derepress	A549 cytotox	HepG2 cytotox SP	HEK293 tox SP
CCS(=O)(=O)n1nc(-c2ccc(Cl)cc2)nc1SC	·	·	57*	66	·	1.2	0.9	1.2	-15	21	-20
COc1ccc(N2CCN(C(=O)c3ccc(Cn4c(=S)[nH]c5ccc(N6CCOCC6)cc5c4=O)cc3)CC2)cc1	5	0	68*	62	20	0.97	0.85	1.8	-10	-36	-10
Cc1ccc(-c2nc3ccccc3[nH]2)cn1	6	-14	63*	33	0	0.9	1.4	1.4	-30	-38	-28
CC(c1ccccc1)c1nnc(NC(=O)Nc2ccccc2F)s1 (stereo not given)	5	7	80*	?	0	1.3	0.88	1.2	-8	-37	-2
O=C(c1ccco1)N1CCN(c2ncnc3scc(-c4ccc(Cl)cc4)c23)CC1	-41	4	-8	·	-2	·	·	·	·	·	·
CN(Cc1ccccn1)Cc1nc(Cc2ccccc2Cl)no1	5	1	·	-5	-1	·	·	·	·	·	·
COc1cc(/C=N/NC(=O)CC2(C)OCCCO2)ccc1OCc1ccc(Cl)cc1Cl	·	·	·	61	·	·	·	·	·	·	·
O=C(c1ccccc1C(=O)N1CCN(c2ccc(F)cc2)CC1)N1CCN(c2ccc(F)cc2)CC1	·	·	5	·	·	·	·	·	·	·	·
O=C(Nc1nccs1)c1cc(S(=O)(=O)N2CCCCC2)ccc1Cl	·	·	-2	-4	·	·	·	·	·	·	·
Cn1c(C(=O)N/N=C/c2ccccc2)cc2ccccc21	-1	2	64*	·	-4	1.3	0.86	1.6	1	-28	1
Nc1ccc(C#Cc2ccc3c(=O)c4ccccc4oc3c2)cc1	5	-5	79*	111*	25	0.85	0.56*	3.5	-14	-1	-11
CC(=O)c1ccc(NC(=O)C2CC(=O)N(Cc3ccccc3)C2)cc1 (stereo not given)	·	·	56*	60	·	1.4	0.96	1.5	-11	-19	-11
C[C@H](CO)N1C[C@H](C)[C@@H](CN(C)S(=O)(=O)c2ccc(F)cc2)Oc2c(NC(=O)c3ccc(-c4nccs4)cc3)cccc2C1=O	0	-4	-7	·	·	·	·	·	·	·	·
Cc1csc(NC(=O)Nc2ccc(Cl)cc2)n1	·	·	60*	63	19	1	1	1.6	-13	-16	-12
COc1ccc(C(=O)C(OC(=O)CNC(=O)c2ccco2)c2ccccc2)cc1 (stereo not given)	·	·	-1	-5	-8	·	·	·	·	·	·
O=C1NC[C@H](CCCCN2C[C@H](Cc3ccc(O)cc3)N(CCC3CCCCC3)C(=O)C2=O)N(CC2CCCCC2)C1=O	17	7	·	·	-2	·	·	·	·	·	·
Cc1ccc(-n2nnc(-c3cccnc3)n2)cc1	-7	-8	60*	102*	22	1.2	1	1.5	-3	-10	16
CN(C(=O)c1ccc2c(Cl)c3c(nc2c1)CCC3)c1ccccc1	-16	-1	88*	·	25	1.4	0.98	1.8	3	-23	1
Cc1cc(C(=O)Cn2cnc3ccccc3c2=O)c(C)n1C1CC1	10	0	65*	53	20	1.3	0.92	1.3	-2	-22	1
CN(C)c1ccc(N=Cc2nc(-c3ccccc3)oc2OC(=O)c2cccc(Br)c2)cc1	·	·	63*	68	·	1.4	1	1.5	0	-34	-10
COc1ccc(OCc2cc(C(=O)NC(C)Cc3cnccn3)no2)c(Cl)c1 (stereo not given)	-6	-1	61*	65	-1	0.84	0.92	1.4	-7	-21	-2
COc1ccc2oc(C(=O)CCC(=O)O)c(N)c2c1	0	11	-5	4	-1	·	·	·	·	·	·
Cc1nc(-c2ccccc2)nc2[nH]ccc(=O)c12	·	·	64*	·	27	2.2*	?	1.9	-6	-37	-10
Cc1ccc(NC(=O)Cc2noc3ccccc23)cc1	·	·	81*	·	·	1.1	1	0.99	2	-34	-12
COc1cc(Cl)c(C)cc1NC(=O)c1cccc(OC)c1OC	-4	0	57*	59	12	1.3	0.86	1.6	3	12	-12
SMILES	rRNA inh HTS	MLL AF4-AF9 inh	esBAF inh	MITF TRPM1 HTS	Wnt act	Ring1 derepress	esBAF Fgf4 qPCR	Bmi1 derepress	A549 cytotox	HepG2 cytotox SP	HEK293 tox SP
CC(=O)C1=C(C)Nc2ncnn2C1c1cccc(O)c1 (stereo not given)	11	-2	-6	3	0	·	·	·	·	·	·
COc1ccc(CCN(C)C(=O)C2CCN(Cc3cccc(OC)c3OC)CC2)cc1OC	2	-1	-1	0	-1	·	·	·	·	·	·
O=C(Nc1ccccc1)NC1CCCCCCC1	·	2	·	·	8	·	·	·	·	·	·
C[C@H]1CN([C@@H](C)CO)C(=O)c2cccc(NC(=O)C3CC3)c2O[C@H]1CN(C)Cc1ccc(C(=O)O)cc1	4	-2	0	·	·	·	·	·	·	·	·
COc1ccc(NC(=O)Cc2ccc(C)c(C)c2)cc1Cl	3	0	3	10	-2	·	·	·	·	·	·
Cn1c2ccccc2c(=O)c2cc(C#Cc3ccsc3)ccc21	2	-2	62*	63	24	1.1	?	1.4	-4	8	-6
CCc1ccc(NC(=O)C(C)OC(=O)CCC(=O)c2cccs2)cc1 (stereo not given)	·	·	·	6	·	·	·	·	·	·	·
CC(=O)Nc1cccc(NC(=O)c2cccc(OCc3ccccc3)c2)c1	-15	1	9	5	1	·	·	·	·	·	·
CC1(c2nnc(-c3ccc(F)cc3)o2)CC(c2ccc(F)cc2)=NO1 (stereo not given)	·	·	3	-5	-3	·	·	·	·	·	·
Fc1ccc(-n2c(Cc3cccs3)n[nH]c2=S)cc1Cl	-5	5	·	-10	-2	·	·	·	·	·	·
Cc1cc(C)nc(NS(=O)(=O)c2ccc(NC(=O)C3CC3)cc2)n1	7	-4	-7	1	-2	·	·	·	·	·	·
CNc1cnc(-c2ccc(F)c(F)c2F)cn1	3	-7	73*	·	-1	1.1	0.96	1.5	-9	-17	-22
Cc1ccc(S(=O)(=O)/N=C(/Nc2c(C)n(C)n(-c3ccccc3)c2=O)c2ccccc2)cc1	3	1	2	2	-1	·	·	·	·	·	·
CCNC(=O)C[C@H]1CC[C@@H]2[C@@H](COc3ccc(NS(=O)(=O)c4ccccc4C)cc3C(=O)N2C)O1	-2	-1	-5	·	·	·	·	·	·	·	·
CCOC(=O)N1CCN(C(=O)CCN2C(=O)/C(=C\c3ccccc3OC)SC2=S)CC1	·	·	3	1	·	·	·	·	·	·	·
Cc1cc(C)c(Nc2ncccc2C(=O)O)c(C)c1	3	-1	·	8	3	·	·	·	·	·	·
